This note sets out measurements from the OligoGym collection.
Note: reference of the scale not given here.

The target in one assay is C20orf54. Kind of assay: pooled miR-30 sensor sort-seq; sequence = guide strand. As to conditions: shRNA.
Consider TTTCTCCTCTAGATACCCCTGG, for which the sensor-assay potency score (higher = more potent) worked out at 0.0398.
In turn, TCAGTGACATTGACGCAGGTAG showed a sensor-assay potency score (higher = more potent) of -0.422.
Sequence TATCTCAGTGACATTGACGCAG returned a sensor-assay potency score (higher = more potent) of 0.229.
With TTCTCCTCTAGATACCCCTGGC, the sensor-assay potency score (higher = more potent) is -0.528.
TTATCTGCTTGTCTTGTAGAAG came in with a sensor-assay potency score (higher = more potent) of -1.04.
Take TTGACGTAACTGAGGCAGCCGC: the sensor-assay potency score (higher = more potent) is -1.38.
On the same count and under the same terms, the value for TTCCCTTCTAACACCCTTGGGC was 0.125.
TGAAGAGGTGCAGTCCACCAGG came in with a sensor-assay potency score (higher = more potent) of -0.698.

The target in the next assay is C21orf70. The assay is described as above. The following applies: shRNA.
TCCAGCTTCTGCACCAAGGCGC yielded a sensor-assay potency score (higher = more potent) of -0.982.
On the same count and under the same terms, under TTCTTGGGCAAAACGGTCTTGG stands -0.889; under TTCGATTTTCTGCAACCATTGC, -1.09; under TTTTATGGCTTCGATTTTCTGC, -0.59.
Regarding TTGCTCACGCCTCAGCTTCATT, the sensor-assay potency score (higher = more potent) is -1.27.
TTCTGCACCAAGGCGCTGGGGT had a sensor-assay potency score (higher = more potent) of -0.84.
In the case of TTGGTGTTGATGAACGCCCAGT, the sensor-assay potency score (higher = more potent) was -0.833.
In turn, TTTATTGAGCCCCACAACCGAC showed a sensor-assay potency score (higher = more potent) of -1.2.
On the same count and under the same terms, under TTGAGCCCCACAACCGACCAGA stands -0.652; under TTTTCTGCAACCATTGCTCACG, -0.501; under TCTTCCAGCTGCATCTGCCGGG, -0.496.
For the sequence ATTTTCTGCAACCATTGCTCAC, the sensor-assay potency score (higher = more potent) is -1.16.
